Here are results for 17 compounds from PubChem BioAssay.

SMILES strings stand for the structures. The source made the active and inactive calls.

The nature of experiment [1]: binders of probe aFSTL3 on microarray, primary screen, stem cell growth factor project, biochemical, small-molecule microarray, fluorescence 635/667 (AID 1064).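 Note: measures binding of the biotinylated anti-FSTL3 antibody to printed compounds.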 The note with it: higher = more signal.
Experiment [2] can be described thus: binders from COS7 lysate, DM2A8 probe, primary screen, torsin A project, cell lysate, small-molecule microarray, fluorescence 635/667 (AID 1065). The note with it: higher = more signal, COS7 lysate expressing mutant human TOR1A.
Experiment [3] in a line: binders of probe aFGF2 on microarray, primary screen, stem cell growth factor project, biochemical, small-molecule microarray, fluorescence 635/667 (AID 1067).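 Note: measures binding of biotinylated aFGF2 protein to printed compounds on slides; z-score merges feature fluorescence and signal-to-noise across triplicate slides.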 To be noted: higher = more signal.
Experiment [4] can be described thus: binders of probe aFGF10 on microarray, primary screen, stem cell growth factor project, biochemical, small-molecule microarray, fluorescence 635/667 (AID 1071).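 Note: score merges 667 nm spot intensity and signal to noise from triplicate slides.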 To be noted: higher = more signal.
Experiment [5] addresses Neurogenic locus notch homolog protein 2 (Homo sapiens) (UniProt Q04721). Nature of the experiment: Notch2 binders on small-molecule microarrays, primary screen, biochemical, small-molecule microarray, 635 nm fluorescence, stem cell growth factors (AID 1073). The note with it: Notch2 binding, higher = more signal.
Experiment [6] deals with Pro-neuregulin-1, membrane-bound isoform (Homo sapiens) (UniProt Q02297). Nature of the experiment: NRG1 binders on small-molecule microarrays, primary screen, psychiatric disease protein project, biochemical, small-molecule microarray, fluorescence 635/667 (AID 1075).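 Note: score combines 667 nm spot fluorescence with signal to noise.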 To be noted: NRG1 binding, 635 nm fluorescence, higher = more signal.
Experiment [7] concerns Neuregulin-1 EGF-like domain. Nature of the experiment: binders of neuregulin-1 EGF-like domain, primary screen, biochemical, small-molecule microarray, 635 nm fluorescence (AID 1081).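 Note: binding of the protein to compounds printed on small-molecule microarray slides.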 To be noted: small-molecule microarray binding, higher = more signal.
Experiment [8] is described as follows: FRG1 promoter luciferase signal modulators, primary screen, FRG1 inhibition for FSHD, cell-based, C2C12 myotubes, firefly/Renilla luciferase, luminescence (AID 1084). To be noted: higher = more signal, called active from +8 up or from −8 down.
The nature of experiment [9]: binders of probe aFST on microarray, primary screen, stem cell growth factor project, biochemical, small-molecule microarray, fluorescence 635/667 (AID 1086).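 Note: score merges 667 nm fluorescence with signal-to-noise of each printed compound spot.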 The note with it: higher = more signal.
Experiment [10] can be described thus: binders of probe aHhip on microarray, primary screen, stem cell growth factor project, biochemical, small-molecule microarray, fluorescence 635/667 (AID 1087).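 Note: score merges spot fluorescence at 667nm with spot signal to noise ratio.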 To be noted: higher = more signal.

Neurogenic locus notch homolog protein 2 (Homo sapiens), sequence (Q04721 whole entry, looked up, canonical isoform): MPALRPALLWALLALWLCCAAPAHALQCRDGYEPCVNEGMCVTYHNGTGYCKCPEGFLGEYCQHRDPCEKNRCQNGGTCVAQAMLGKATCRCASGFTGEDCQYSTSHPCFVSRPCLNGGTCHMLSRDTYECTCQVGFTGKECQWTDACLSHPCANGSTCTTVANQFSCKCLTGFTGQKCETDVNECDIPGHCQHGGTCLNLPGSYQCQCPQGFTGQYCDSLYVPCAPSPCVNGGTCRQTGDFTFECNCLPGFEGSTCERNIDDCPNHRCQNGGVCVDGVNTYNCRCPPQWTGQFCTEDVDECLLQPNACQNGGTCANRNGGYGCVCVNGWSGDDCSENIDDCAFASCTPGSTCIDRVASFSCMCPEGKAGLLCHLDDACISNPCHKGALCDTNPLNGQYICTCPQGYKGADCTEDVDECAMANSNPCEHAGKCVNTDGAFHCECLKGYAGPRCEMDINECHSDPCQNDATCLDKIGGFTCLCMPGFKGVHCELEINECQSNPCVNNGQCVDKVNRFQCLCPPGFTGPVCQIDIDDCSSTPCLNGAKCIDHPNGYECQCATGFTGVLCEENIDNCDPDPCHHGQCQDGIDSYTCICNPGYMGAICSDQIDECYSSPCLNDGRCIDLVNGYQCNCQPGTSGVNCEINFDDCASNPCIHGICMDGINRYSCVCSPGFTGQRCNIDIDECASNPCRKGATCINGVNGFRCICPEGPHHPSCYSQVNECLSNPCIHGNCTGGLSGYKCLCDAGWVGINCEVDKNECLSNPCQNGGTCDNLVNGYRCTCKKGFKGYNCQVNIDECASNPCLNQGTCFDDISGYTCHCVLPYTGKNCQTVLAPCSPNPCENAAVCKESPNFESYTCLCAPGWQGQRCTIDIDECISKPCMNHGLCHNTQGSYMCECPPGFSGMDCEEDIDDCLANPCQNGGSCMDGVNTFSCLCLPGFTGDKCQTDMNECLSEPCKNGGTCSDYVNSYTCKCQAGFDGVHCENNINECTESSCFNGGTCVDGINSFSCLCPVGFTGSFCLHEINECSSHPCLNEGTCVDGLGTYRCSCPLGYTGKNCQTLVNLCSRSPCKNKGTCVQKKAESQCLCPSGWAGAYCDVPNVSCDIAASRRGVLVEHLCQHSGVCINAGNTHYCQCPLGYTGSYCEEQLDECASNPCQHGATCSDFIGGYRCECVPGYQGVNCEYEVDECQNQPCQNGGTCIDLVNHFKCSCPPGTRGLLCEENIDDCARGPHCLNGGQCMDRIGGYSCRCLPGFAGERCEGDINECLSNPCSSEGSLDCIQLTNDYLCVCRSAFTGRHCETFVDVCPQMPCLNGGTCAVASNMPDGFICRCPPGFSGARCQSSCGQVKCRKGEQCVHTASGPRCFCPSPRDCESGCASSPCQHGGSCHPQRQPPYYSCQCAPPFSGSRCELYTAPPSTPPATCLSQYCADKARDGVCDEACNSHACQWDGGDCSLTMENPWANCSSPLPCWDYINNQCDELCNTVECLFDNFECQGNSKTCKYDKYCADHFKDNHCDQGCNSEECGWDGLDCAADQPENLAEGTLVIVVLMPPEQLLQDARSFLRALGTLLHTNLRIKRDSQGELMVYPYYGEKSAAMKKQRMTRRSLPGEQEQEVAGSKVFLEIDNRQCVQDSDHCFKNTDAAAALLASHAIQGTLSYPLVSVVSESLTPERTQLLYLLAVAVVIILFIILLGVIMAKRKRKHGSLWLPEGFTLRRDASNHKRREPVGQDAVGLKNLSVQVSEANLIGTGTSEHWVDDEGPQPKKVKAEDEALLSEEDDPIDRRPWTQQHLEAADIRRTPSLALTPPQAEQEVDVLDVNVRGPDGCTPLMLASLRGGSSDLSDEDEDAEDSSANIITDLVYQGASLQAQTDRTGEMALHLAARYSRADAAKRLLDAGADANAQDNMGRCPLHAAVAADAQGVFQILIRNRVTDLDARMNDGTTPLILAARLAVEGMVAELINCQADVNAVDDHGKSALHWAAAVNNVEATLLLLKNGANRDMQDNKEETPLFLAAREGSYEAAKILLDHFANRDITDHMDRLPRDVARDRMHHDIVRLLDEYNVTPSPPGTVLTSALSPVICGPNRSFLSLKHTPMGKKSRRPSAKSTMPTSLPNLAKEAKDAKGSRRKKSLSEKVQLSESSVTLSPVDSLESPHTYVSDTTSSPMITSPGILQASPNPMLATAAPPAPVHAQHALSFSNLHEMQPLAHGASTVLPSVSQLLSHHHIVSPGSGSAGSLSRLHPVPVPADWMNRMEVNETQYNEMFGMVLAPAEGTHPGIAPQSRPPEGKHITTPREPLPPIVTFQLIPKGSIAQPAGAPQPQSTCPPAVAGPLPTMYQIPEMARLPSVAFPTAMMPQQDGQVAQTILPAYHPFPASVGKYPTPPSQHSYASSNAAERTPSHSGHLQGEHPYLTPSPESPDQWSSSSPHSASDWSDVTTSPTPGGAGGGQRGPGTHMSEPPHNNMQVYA
Pro-neuregulin-1, membrane-bound isoform (Homo sapiens), sequence (Q02297 whole entry, looked up, the tested form may be a part, canonical isoform): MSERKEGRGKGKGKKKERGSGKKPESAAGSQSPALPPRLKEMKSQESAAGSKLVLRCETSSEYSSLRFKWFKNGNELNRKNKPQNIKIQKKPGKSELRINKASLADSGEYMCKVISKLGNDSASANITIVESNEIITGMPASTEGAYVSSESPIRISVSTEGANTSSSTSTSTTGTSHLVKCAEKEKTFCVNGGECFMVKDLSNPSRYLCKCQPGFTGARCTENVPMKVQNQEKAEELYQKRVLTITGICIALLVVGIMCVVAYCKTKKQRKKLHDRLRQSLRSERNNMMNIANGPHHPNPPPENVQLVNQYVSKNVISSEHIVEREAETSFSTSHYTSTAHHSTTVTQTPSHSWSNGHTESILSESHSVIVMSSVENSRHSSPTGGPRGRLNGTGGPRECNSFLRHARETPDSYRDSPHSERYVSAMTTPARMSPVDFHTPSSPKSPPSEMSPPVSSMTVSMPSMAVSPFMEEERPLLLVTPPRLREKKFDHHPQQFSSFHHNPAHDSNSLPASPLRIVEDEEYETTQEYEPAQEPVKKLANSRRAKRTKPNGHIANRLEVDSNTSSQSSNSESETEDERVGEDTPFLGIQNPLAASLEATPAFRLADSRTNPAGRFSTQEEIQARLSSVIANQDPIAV

As for `COC(=O)[C@@]1(Cc2ccc(F)cc2)[C@H]2c3cc(C(=O)N(C)C)n(CC4CC4)c3C[C@H]2CN1C(=O)c1ccccc1`, the composite z-score was found to be 2.43 in experiment [1]; 1.04 in [2]; 0.833 in [3]; 1.27 in [4]; 1.58 in experiment [5]; 1.6 in experiment [6]. Moreover, the results for the composite z-score in experiment [7], in experiment [9] and in experiment [10] were 1.26, 2.76 and 0.741, respectively. Further, in experiment [8], the z-score was -0.115 (inactive).
For `C=C(CCCC)C(=O)CC[C@@H](OC(=O)c1cccnc1)c1ccc(CO)o1`, the composite z-score was -0.45 in experiment [1]; 0.0802 in [2]; -0.008 in experiment [3]; 0.601 in [4]; 0.88 in experiment [5]; 1.05 in experiment [6]. In addition, the results for the composite z-score in experiment [7], in experiment [9] and in experiment [10] were 1.07, 0.391 and 0.122, respectively. For the same compound, the z-score in experiment [8] was -0.434 (inactive).
Turning to `COCCOC(=O)N1C(=O)[C@@]2(c3cc(C#CC4=CCCCC4)ccc31)[C@H](C(=O)Nc1nc3ccccc3s1)[C@H]1C(=O)O[C@H](c3ccccc3)[C@H](c3ccccc3)N1[C@@H]2c1ccc(OCCO)cc1`, the composite z-score in experiment [1] is -0.152; in experiment [2], 0.471; in experiment [3], -0.0009; in experiment [4], 0.427; in [5], 1.12; in experiment [6], 0.342. Also, the composite z-score in experiment [7] was 0.899; in [9], 0.146; in experiment [10] it was -0.0994. In [8], the z-score was 2.19 (inactive).
For the compound `C=CCC(OC(C)=O)[C@@H]1[C@@H](N(Cc2cccc3ccccc23)C(=O)c2ccc(-c3ccccc3)cc2)c2cc(OCCCO)ccc2N1C(=O)Cc1ccc(OC)cc1` (stereo not given in full), the composite z-score is -0.184 in experiment [1]; 0.419 in [2]; -0.061 in [3]; 0.151 in experiment [4]; -0.131 in experiment [5]; 0.0521 in experiment [6]. Further, the figures for the composite z-score in [7], in experiment [9] and in experiment [10] were 0.138, -0.0107 and -0.0618, respectively. Moreover, the z-score in experiment [8] was 0.61 (inactive).
With `CC(C)(C)OC(=O)CC[C@]1(C(=O)O)N=C(c2ccc(OCCCO)cc2)O[C@H]1c1ccccc1N=[N+]=[N-]`, the composite z-score in experiment [1] worked out at 1.1; in experiment [2], 0.236; in [3], 0.441; in [4], 0.448; in [5] it was 0.984; in [6], 1.35. For the same compound, the composite z-score in experiment [7] stood at 1.14; in experiment [9] it was 2.04; in experiment [10], 1.24. In addition, the z-score in experiment [8] is 5.5 (inactive).
On to `[N-]=[N+]=Nc1ccccc1C[C@]1(C(=O)NCC(O)CO)N=C(c2ccc(OCCCO)cc2)O[C@H]1c1ccccc1N=[N+]=[N-]` (stereo not given in full), for which the composite z-score was 0.722 in experiment [1]; 0.0264 in experiment [2]; 0.056 in [3]; 0.33 in experiment [4]; 0.379 in experiment [5]; 1.45 in experiment [6]. For the same compound, the results for the composite z-score in experiment [7], in experiment [9] and in [10] were 0.753, 0.375 and -0.0994, respectively. Moreover, in experiment [8], the z-score is -0.516 (inactive).
As for `CCCCc1cn(C[C@H](Cc2ccccc2)NC(=O)N[C@H](CO)CCc2oc(C(C)=O)c(C(=O)OC)c2C(=O)OC)nn1`, the composite z-score was -0.422 in experiment [1]; 0.651 in experiment [2]; -0.166 in [3]; 0.864 in experiment [4]; 1.56 in experiment [5]; 0.979 in [6]. Further, the composite z-score in experiment [7] was 1.32; in experiment [9], 0.839; in experiment [10], -0.0994. Also, in [8], the z-score was 0.833 (inactive).
`O=C1C[C@]2(c3ccc([N+](=O)[O-])cc3)C(=O)N(CCN3CCOCC3)c3cc(CO)ccc3[C@H]2N1C1CCCCC1`: the composite z-score was 0.526 in experiment [1]; -0.808 in experiment [2]; -0.162 in experiment [3]; -0.212 in experiment [4]; -0.309 in [5]; 1.37 in experiment [6]. Moreover, the composite z-score in [7] is -0.251; in [9], 0.105; in [10] it was -0.121. In [8], the z-score was -1.88 (inactive).
Turning to `C=CCOC(=O)[C@@H]1[C@H]2C(=O)O[C@H](c3ccccc3)[C@H](c3ccccc3)N2[C@H](c2ccc(OCCOC(=O)[C@@H]3C[C@@H]4C(=O)N[C@@H](CCCCN(C)C)C(=O)N4[C@@H]3c3ccc(O)cc3)cc2)[C@@]12C(=O)Nc1ccc(I)cc12`, the composite z-score in [1] was -0.317; in experiment [2], 0.25; in [3] it was -0.0216; in experiment [4], 0.347; in [5], 1.2; in [6], 1.11. The composite z-score was 1.2 in experiment [7], 0.171 in [9] and -0.108 in experiment [10]. For the same compound, the z-score in [8] was 0.0976 (inactive).
Regarding `Cc1ccc(C(C)CC(O)C2C=CC3C(=O)N(c4ccccc4)C(=O)C3N2Nc2ccc([N+](=O)[O-])cc2)o1` (stereo not given), the composite z-score in experiment [1] is -0.0729; in experiment [2] it was 0.123; in experiment [3] it was 0.0757; in experiment [4] it was 0.513; in experiment [5], 1.51; in [6] it was 1.69. Moreover, the figures for the composite z-score in [7], in [9] and in [10] were 1.2, 1.51 and 0.0373, respectively. Moreover, the z-score in experiment [8] is 0.296 (inactive).
On to `CN1C(=O)C2C=CC(C(O)c3ccc(-c4ccccc4)s3)N(N(c3ccccc3)c3ccccc3)C2C1=O` (stereo not given), for which the composite z-score in experiment [1] was 0.415; in experiment [2] it was -0.235; in experiment [3], 0.0034; in experiment [4], 0.199; in [5], 1.15; in [6], 0.782. Besides, the composite z-score in experiment [7] was 0.949; in experiment [9] it was 0.422; in experiment [10], 0.248. The z-score in experiment [8] is 0.685 (inactive).
Take `CN1C(=O)[C@]2(Cc3ccccc3)N=C(c3ccc(OCCCO)cc3)O[C@@H]2c2ccccc21`: the composite z-score in experiment [1] was 0.547; in experiment [2], 0.758; in experiment [3] it was -0.0333; in experiment [4], 0.802; in [5], 0.826; in [6], 1.36. The composite z-score amounted to 1.35 in experiment [7], 0.265 in experiment [9] and 0.12 in [10]. The z-score in [8] is -0.113 (inactive).
Consider `O=C(NCc1ccccc1)[C@@]1(Cc2ccccc2)N=C(c2ccc(OCCCO)cc2)O[C@H]1c1ccccc1`, for which the composite z-score in [1] came to 0.398; in [2], 1.92; in [3], 0.0557; in experiment [4], 0.177; in experiment [5], 1.56; in [6], 1.76. Further, the composite z-score in experiment [7] is 1.05; in experiment [9] it was 1.07; in experiment [10], -0.201. In addition, the z-score in [8] was -2.23 (inactive).
In the case of `CCCC#C[Si](O[C@H](CC)c1cn([C@H](CO)Cc2ccccc2)nn1)(C(C)C)C(C)C`, the composite z-score in [1] was -0.503; in [2], 0.236; in experiment [3], -0.0856; in [4], 0.449; in experiment [5], 0.769; in experiment [6], 0.471. In addition, the composite z-score was 0.988 in experiment [7], -0.0393 in [9] and -0.0003 in [10]. For the same compound, in experiment [8], the z-score is 0.889 (inactive).
Turning to `O=C1NC(=O)C2C1C=CC(C(O)c1cccc3ccccc13)N2Nc1ccccn1` (stereo not given), the composite z-score in experiment [1] is -0.0559; in [2] it was 0.143; in experiment [3] it was -0.0281; in experiment [4], 0.357; in experiment [5] it was 1.19; in experiment [6], 0.961. Also, the composite z-score in experiment [7] was 0.39; in [9] it was 0.125; in experiment [10] it was -0.242. Besides, the z-score in experiment [8] is 0.661 (inactive).
For the compound `COc1ccc([Si](C)(C)[C@H]2[C@H](CC(=O)N3Cc4ccccc4C[C@H]3CO)O[C@@]3(C(=O)N(Cc4ccc(N5CCC5=O)cc4)c4ccccc43)[C@@H]2C)cc1`, the composite z-score amounted to 0.061 in [1]; 0.859 in experiment [2]; 0.0967 in experiment [3]; 0.265 in experiment [4]; 0.198 in [5]; 1.08 in [6]. Further, the composite z-score amounted to 1.2 in experiment [7], 0.983 in experiment [9] and 0.115 in [10]. Besides, in experiment [8], the z-score is -4.57 (inactive).
Turning to `CN(C)C(=O)[C@]1(Cc2ccccc2N=[N+]=[N-])N=C(c2ccc(OCCCO)cc2)O[C@@H]1c1ccccc1`, the composite z-score in [1] was 0.127; in experiment [2] it was 0.227; in [3], 0.0901; in [4], 0.071; in experiment [5], 1.31; in experiment [6], 1.78. Moreover, the composite z-score is 1.13 in experiment [7], 0.627 in [9] and -0.374 in experiment [10]. The z-score in experiment [8] is -2.65 (inactive).
